The campaign covered roughly 300,000 compounds. About 37,000 (12%) were called active. The sample holds actives, similar compounds and a random draw of the others, so the mix is not that of the screen. Cut-off read from the data, not from the text of the source: active = max response mostly above about 13% (no sharp cut-off); inactive = mostly below about 14%.

This assay in a line: Cycloheximide Counterscreen for Small Molecule Inhibitors of Shiga Toxin. Note: read at 38.3 µM for the half of the compounds with a filed dose; 0% is about no effect. As to conditions: cell reporter, cycloheximide protein synthesis inhibition counterscreen; stronger effect = higher value.
As for `COc1cccc(-c2nc3ccc(N4CCN(C)CC4)cc3[nH]2)c1`, the max response was -9.87% (inactive).
Next, `Cc1csc(NC(=O)c2ccc(-c3ccc(Cl)cc3Cl)o2)n1`: 11.3% (inactive); `Cc1ccc(-c2nc(C)sc2CC(=O)O)cc1`: -1.04% (inactive).
The result for `CCCOc1ccc(-c2c(C(=O)N/N=C/c3ccco3)nnn2-c2nonc2N)cc1` reads -0.593% (inactive).
In the case of `COc1cc(NC(=O)c2cccnc2SC)cc(OC)c1`, the max response is -1.86% (inactive).
In the case of `COc1ccc(C(=O)NC(=S)N2CCCCC2c2cccnc2)cc1OC` (stereo not drawn), the max response was 1.6% (inactive).
Next, `O=C(Nc1cccc(Cl)c1)Nc1ccccc1NS(=O)(=O)c1cccs1`: 11% (active).
Take `O=C(CN(Cc1ccc(Br)cc1)S(=O)(=O)c1ccccc1)NCc1ccncc1`: the max response is -2.43% (inactive).
The result for `Cc1ccc2nc(SCc3cn4c(C)cc(C)nc4n3)[nH]c2c1` reads -4.98% (inactive).
The result for `COc1ccc(C(=O)Nc2nncs2)c(OC)c1` reads 34.6% (active); that for `CCC(=O)c1ccc(OCC(O)Cn2nc(C)c(C(C)=O)c2C)cc1` (stereo not drawn), -6.71% (inactive); that for `O=C(O)CCC(=O)Nc1ccc(N2CCOCC2)cc1`, -3.84% (inactive).
Next, `Cc1ccc(C)c(CSc2nc(-c3ccco3)nc3c2c(=O)n(C)c(=O)n3C)c1`: -2.42% (inactive).
Take `Cc1cccc(NC(=O)c2sc3nc(N4CCOCC4)c4c(c3c2N)CCCC4)c1`: the max response is 14.3% (active).
The result for `Cc1cccc(CSc2nnc(NC(=O)CSc3nnc(C)s3)s2)c1` reads 10.9% (inactive).
Next, `NC1=NC[C@@H](Cc2ccc(O)cc2)N1CC1CCCCC1`: -4.36% (inactive).
The result for `COc1ccccc1-c1c(C)nn2c(C)c(C(C)=O)cnc12` reads -2.56% (inactive).
With `Cc1ccc(C(=O)Nc2cccc3ncccc23)cc1[N+](=O)[O-]`, the max response is 9.95% (inactive).
The result for `CCOC(=O)CSc1nc2ccc(C)cc2[nH]1` reads 17% (active); that for `O=C(Nc1nnc(-c2ccccc2)o1)c1cc(-c2cccs2)nc2ccccc12`, -2.91% (inactive).
The result for `CN(c1ccccc1)S(=O)(=O)c1ccc2[nH]c(=O)[nH]c2c1` reads -2.46% (inactive).
Next, `COc1cccc(OC)c1C(=O)NC(=S)NCc1ccco1`: 5.2% (inactive); `O=C(CNC1CCCCC1)NCC1(c2ccccc2)CCCC1`: -3.76% (inactive); `CCOC(=O)C1=C(N)N(c2ccc(C)cc2)C2=C(C(=O)CCC2)C1c1cccs1` (stereo not drawn): 5.25% (inactive).
Take `CSc1ncccc1C(=O)NC1CCCCCC1`: the max response was 19.5% (inactive).
On to `CCOc1ccccc1NC(=S)N1CCN(c2cccc(C)c2C)CC1`, for which the max response was -1.77% (inactive).
The result for `CCOC(=O)C1C(c2ccc(OC)c(OC)c2)c2c([nH][nH]c2=O)CC1(C)O` (stereo not drawn) reads -1.55% (inactive).
Next, `Cc1ccc(Nc2nc(-c3ccc(O)cc3O)cs2)nc1`: 50.9% (active).

Source of the values: PubChem BioAssay AID2314 (National Center for Advancing Translational Sciences (NCATS), 2010).
